ELG1 repair inh: inhibitors of ELG1-dependent DNA repair in HEK293T cells; HEK293T ELG1-luciferase reporter, luminescence, 16 h; DNA damage induced by 5-fluorouridine; actives 2.3% (n = 330,000); Potency, µM (top dose mostly 46.1 µM), without a hit: at the top dose activity change, negative = inhibition, usual class: inhibitors; also: % is scaled to controls: 0 for no effect and ±100 for the full control effect; nearly all actives have a fitted effect of over 55% in size
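HEK293T cells expressing luciferase-tagged ELG1 (2,000/well) received 5-Fluorouridine plus compound or DMSO for 16 hr at 37 °C. Luciferase was read by ONE-Glo luminescence after 30 min at room temperature.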
Rab9 promoter act: Rab9 promoter activation; AID 485297; Huh7 Rab9 promoter-luciferase reporter, luminescence, 24 h; actives 2.8% (n = 320,000); Potency, µM (series often up to 9.22 µM), for the others: at the top dose activation, negative = inhibition, actives largely listed as activators; also: % of control where 0% means no effect; nearly all actives have a fitted effect of over 60% in size
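Stable Rab9-luc Huh7, 1500 cells/well, 2 h settle; cmpd in DMSO, 24 h, 37 °C/5% CO2; luciferase reagent 10 min RT; luminescence.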
FLuc counter: counter-screen for miR-21 project: firefly luciferase inhibitors or activators | actives 6.9% (n = 360,000) | AID 588342 | purified FLuc, Km substrates, luminescence inhibition | Potency, µM (highest dose often 57.5 µM), for inactives: at the highest dose activity change, negative = inhibition, hits mostly inhibitors;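 also: plate controls were vehicle for no effect and reference inhibitor for full effect; nearly all actives have a fitted effect of over 55% in size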
Target sequence (P08659 whole entry, looked up): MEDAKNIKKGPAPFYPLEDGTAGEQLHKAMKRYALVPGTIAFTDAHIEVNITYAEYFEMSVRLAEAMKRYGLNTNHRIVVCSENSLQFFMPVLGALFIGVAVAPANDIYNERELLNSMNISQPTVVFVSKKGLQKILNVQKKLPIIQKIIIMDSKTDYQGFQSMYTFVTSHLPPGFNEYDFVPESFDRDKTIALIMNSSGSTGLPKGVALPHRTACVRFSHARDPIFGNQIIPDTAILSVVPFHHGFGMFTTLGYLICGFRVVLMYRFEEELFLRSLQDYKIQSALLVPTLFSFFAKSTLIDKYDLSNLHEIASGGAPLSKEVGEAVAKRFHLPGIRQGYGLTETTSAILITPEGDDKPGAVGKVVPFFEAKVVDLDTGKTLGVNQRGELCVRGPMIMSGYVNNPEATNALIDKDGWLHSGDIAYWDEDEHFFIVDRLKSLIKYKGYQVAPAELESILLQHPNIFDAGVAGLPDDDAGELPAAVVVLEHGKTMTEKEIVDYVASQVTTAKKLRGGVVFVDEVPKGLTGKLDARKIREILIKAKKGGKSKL
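Purified P. pyralis luciferase, 10 nM final, with Km-level 10 uM D-luciferin and 10 uM ATP in 50 mM Tris acetate pH 7.5, 10 mM Mg acetate, 0.01% Tween-20, 0.05% BSA; 6-point qHTS titration about 60 µM downward; luminescence read.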
SMN2 splice up: enhancers of SMN2 splice variant expression; HEK293 SMN2-luciferase splicing reporter, luminescence, 30-36 h; Potency, µM (doses to about 46.1 µM), inactives show at the highest dose activity change, positive = activation, usual class: activators; actives 2.8% (n = 210,000); AID 1458; also: % of control where 0% means no effect; nearly all actives have a fitted effect of over 55% in size
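HEK293 cells carry an SMN2 minigene-luciferase reporter in which exon 7 inclusion puts luciferase in frame. Cells were seeded at 2000 cells/well, attached for 10-12 hours, then exposed to compounds for 30-36 hours at 37C before ONE-Glo luminescence.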
ELG1 genotoxic: genotoxicity induction in ELG1-luciferase HEK293T cells; AID 504466; HEK293T ELG1-luciferase reporter, luminescence, 16 h; actives 1.3% (n = 330,000); Potency, µM (series often up to 46 µM), for the others: top-dose activity change, positive = activation, usual class: activators; also: % of control where 0% means no effect; nearly all actives have a fitted effect of over 60% in size
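DMSO vehicle served as control against compound-treated ELG1-luciferase HEK293T cells; exposure lasted 16 hr at 37 °C and 5% CO2, followed by ONE-Glo luminescence detection after 30 min.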
NPC1 prom act: activators of NPC1 promoter; Huh7 NPC1 promoter luciferase reporter, 24 h; Potency, µM (highest dose often 9.22 µM), without a hit: at the top dose activation, hits mostly activators; actives 2.4% (n = 320,000); AID 485313; also: % of control where 0% means no effect; nearly all actives have a fitted effect of over 60% in size
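Quantitative HTS used a cell-based reporter: Huh7 cells stably bearing the NPC1 promoter upstream of luciferase were treated with compounds for 24 h, and promoter activation was read as luminescence.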
ELG1 FLuc counter: luciferase inhibition in cell-free luciferin readout for ELG1 hits; cell-free firefly luciferase luminescence counter-screen, ViewLux; shares compounds with ELG1 repair inh; Potency, µM (highest dose often 46.1 µM), inactives show at the top dose activity change, negative = inhibition, hits mostly inhibitors; actives 3% (n = 350); AID 624247; also: % is scaled to controls: 0 for no effect and ±100 for the full control effect
ELG1-Luc inh: inhibits ELG1-dependent DNA repair in HEK293T cells, confirmed. shares compounds with ELG1 repair inh. HEK293T ELG1-luciferase levels, luminescence; cells co-treated with 5-fluorouridine. Potency, µM (top dose mostly 46.1 µM), without a hit: at the highest dose activity change, negative = inhibition, usual class: inhibitors. actives 68% (n = 670). AID 624248; also: % is scaled to controls: 0 for no effect and ±100 for the full control effect; nearly all actives have a fitted effect of over 55% in size
ELG1-Luc MMS: MMS-stimulated human ELG1 repair inhibition, confirmed; shares compounds with ELG1 repair inh; AID 624249; Potency, µM (series often up to 46.1 µM), without a hit: top-dose activity change, negative = inhibition, most hits filed as inhibitors; actives 53% (n = 670); HEK293T luciferase-tagged ELG1 level, MMS stimulated; also: % is scaled to controls: 0 for no effect and ±100 for the full control effect; nearly all actives have a fitted effect of over 60% in size
ELG1 5FU viab: confirmation of ELG1 repair inhibitors: viability with 5FU. Potency, µM (top dose mostly 46.1 µM), without a hit: at the highest dose activity change, negative = viability loss, hits mostly cytotoxic. AID 624250. shares compounds with ELG1 repair inh. 670 tested, under 10 active. cell viability with 5-FU, ELG1-dependent repair;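 also: ELG1-luc HEK293T cells cotreated with 5-fluorouridine at 10 µM final; viability measured 16 h after compound addition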
ELG1 MMS cell: confirmation of ELG1 repair inhibitors: viability with MMS; shares compounds with ELG1 repair inh; Cell viability with MMS, ELG1-dependent DNA repair; Potency, µM (highest dose often 46.1 µM), inactives show at the top dose activity change, negative = viability loss, hits mostly cytotoxic; actives 33% (n = 670);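 also: ELG1-luc HEK293T cells co-treated with 10 µM MMS; viability read 16 h after compound addition; % is scaled to controls: 0 for no effect and ±100 for the full control effect; nearly all actives have a fitted effect of over 60% in size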
Cell viab unstim: unstimulated viability counter-screen for ELG1 repair hits. shares compounds with ELG1 repair inh. cell viability counter-screen, unstimulated, luminescence. Potency, µM (titrated, usually from 45.9 µM), without a hit: at the highest dose activity change, negative = loss of viability, actives largely listed as cytotoxic. actives 8% (n = 900);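 also: compound exposure lasted 16 hours before reading; % is scaled to controls: 0 for no effect and ±100 for the full control effect; nearly all actives have a fitted effect of over 55% in size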
FLuc biochem: inhibits purified firefly luciferase, counter-screen for ELG1 hits; shares compounds with ELG1 repair inh; purified firefly luciferase, luminescence counter-screen; Potency, µM (highest dose often 57.5 µM), without a hit: at the highest dose activity, negative = inhibition, hits mostly inhibitors; actives 10% (n = 350); AID 624253; also: % is scaled to controls: 0 for no effect and ±100 for the full control effect
The depositor's hits bear a star; u = inconclusive; x = no result given; [ ] = dose if it differs, or a comment. Rows were chosen to be rich in hits. Some 9.4% of all compounds tested hit in one or more screens of this group. Calls follow the shape of the dose curve; as a rule, active = well fitted curve in the direction sought with a large enough effect; inconclusive = small, poorly fitted or top-dose-only effect, or another doubt; inactive = no such curve, though single readings can be large; an effect the other way counts as inactive or inconclusive. Potency is read from the fitted curve at half-maximal effect.

SMILES	ELG1 repair inh	Rab9 promoter act	FLuc counter	SMN2 splice up	ELG1 genotoxic	NPC1 prom act	ELG1-Luc inh	ELG1-Luc MMS	ELG1 5FU viab	ELG1 MMS cell	Cell viab unstim	others
COc1ccc(CCNC(=O)C2CC(c3ccc([N+](=O)[O-])cc3)=NO2)cc1 (centres undefined)	u	22%	u	-13%	8%	25%	x	x	x	x	x
CN1CCCN(C)C1c1cc([N+](=O)[O-])ccc1O	x	x	x	-11%[9.22 µM]	x	x	x	x	x	x	x
CN(C)S(=O)(=O)c1cccc(CSCc2cccc(S(=O)(=O)N(C)C)c2)c1	1.3µM*	-33%	-2%	x	-6%	-33%	u	1.1µM*	-13%	1.1µM*	u
COc1cccc(-c2cc(C(=O)NCCCn3ccnc3)c3ccccc3n2)c1	-12%	1%	u	25%	-1%	2%	x	x	x	x	x
Cc1ccc(N(C)C(=O)c2cc(S(=O)(=O)N3CCCCC3)c[nH]2)cc1	3.7µM*	4%	4%	x	-7%	11%	u	3%	-5%	-4%	-14%
CCCSCCCNC(=O)C1CCN(C(=O)c2cnn(-c3ccccc3)c2-n2cccc2)CC1	x	x	-15%	-3%	x	x	x	x	x	x	x
CC(=O)c1ccc(OCC(=O)Nc2cccc(S(=O)(=O)N3CCCC3)c2)cc1	-1%	-24%	u	x	-1%	-15%	x	x	x	x	x
COc1ccc(OC)c(CN2CCN(CC(=O)Nc3ccccc3C(=O)NC3CC3)CC2)c1	u	-6%	-2%	x	-7%	-1%	7.1µM*	u	u	u	u
CCN(CC)C(=O)c1ccc2c3c(cccc13)C(=O)N(CCc1ccc(OC)c(OC)c1)C2=O	4.6µM*	-1%	1%	x	-13%	7%	11µM*	10µM*	u	22µM*	25µM*
COCCN(CC(=O)NC1CCCCC1)C(=O)/C=C/C(=O)c1ccc(OC)cc1O	16%	-1%	-5%	x	0%	-2%	x	x	x	x	x
COc1cc(C(=O)NCCOc2cc(C)ccc2C(C)C)cc(OC)c1OC	4.6µM*	-31%	0%	x	-7%	-30%	14µM*	7.1µM*	-4%	5.6µM*	u
COc1cc(C)c(CN2CCN(CC(=O)Nc3ccccc3C(=O)NC3CC3)CC2)cc1OC	3.7µM*	1%	4%	x	-2%	0%	4µM*	28µM*	u	-18%	3%
O=C(COc1ccc(C(=O)NCC2CCCO2)cc1)Nc1cccc(C(F)(F)F)c1 (centres undefined)	3.3µM*	2%	-8%	x	-13%	3%	u	u	11%	u	-4%
CC(=O)c1sc(-c2ccccc2)cc1NS(=O)(=O)c1ccccc1	3%	2%	-2%	x	3%	-4%	x	x	x	x	x
CC(=O)Nc1ccc(-c2csc(Nc3ccc(Cl)cn3)n2)cc1	u	-4%	-20%	-42%	-4%	-3%	x	x	x	x	x
CCn1cc(C(=O)NCC(OC)OC)c(=O)c2cc(S(=O)(=O)N3CCC(C)CC3)ccc21	2.6µM*	-2%	1%	x	-15%	-5%	16µM*	16µM*	-20%	u	16µM*
Cc1nn(-c2ccccc2)c(-n2cccc2)c1C(=O)NCCc1ccc(Cl)cc1	x	x	-2%	-67%	x	x	x	x	x	x	x
Nc1ncnc2c1ncn2[C@H]1O[C@@H](C(=O)OCCO)[C@@H](O)[C@H]1O	x	x	x	-3%[9.22 µM]	x	x	x	x	x	x	x
COc1cccc(CN(C)C(=O)C(CCSC)NS(=O)(=O)c2ccc3c(c2)OCCO3)c1OC (centres undefined)	4.6µM*	1%	5%	x	-3%	11%	11µM*	8.9µM*	9%	u	u
CCOc1ccc(-c2nnc(SCC(=O)NCc3ccccc3)nc2-c2ccc(OCC)c(OC)c2)cc1OC	x	x	6%	x	x	x	x	x	x	x	x
O=C(Cn1cnc2cc([N+](=O)[O-])ccc2c1=O)Nc1cccc(S(=O)(=O)N2CCOCC2)c1	3.3µM*	-1%	-13%	1%	2%	11%	u	28%	u	-11%	u
Cc1cnc2c(c1SCC(=O)Nc1ccc(F)cc1F)c(=O)n(C)c(=O)n2C	x	x	-3%	x	x	x	x	x	x	x	x
O=C(c1ccc(Cl)c(S(=O)(=O)N2CCCCC2)c1)N1CCN(c2ccccc2)CC1	u	-21%	2%	x	-8%	-2%	x	x	x	x	x
COc1cccc(N2CC(NS(=O)(=O)c3cccnc3)CC2=O)c1 (centres undefined)	4.1µM*	5%	-14%	x	-3%	-1%	27%	11%	4%	u	10%
COc1cc2c(C#CCCO)c(-c3ccsc3)oc(=O)c2cc1OC	u	x	x	x	0%	x	6.3µM*	7.9µM*	-3%	-8%	u	ELG1 FLuc counter=5%;FLuc biochem=1%

Screening data: PubChem BioAssay, National Center for Advancing Translational Sciences (NCATS)
